Here are results for 102 sequences from a collection of fitness landscapes (doi:10.1038/s41467-024-54723-y).

Whole data set: some 18,000 sequences, median “TetR repression strength (sort-seq, GFP reporter)” near 0.23, cut for the highest 2% near 0.68. For the sample, the highest values were picked, then their nearest neighbours and some sequences at random.

For the assay, the target named is TetR (class B, Tn10) (UniProt P04483). The assay is described as follows: TetR repression strength (sort-seq, GFP reporter) (relative to tetO2 = 1); higher = stronger repression. To be noted: E. coli. The essentials: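 Repression strength was calculated by subtracting the read-weighted mean bin from the top bin index plus one and dividing by the unaltered operator's value. The plasmid library was low-copy in E. coli SIG10-MAX, with eight randomized operator positions between a constitutive promoter and sfGFP and constitutive TetR. Cultures grew 5 h at 37 °C in LB containing 50 µg/mL chloramphenicol before 10^6 cells were sorted by FACS into 13 fluorescence bins, each sequenced on Illumina. Three independent transformations were averaged for members having ≥30 reads in all replicates and a CV ≤0.5.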
Sequence of TetR (class B, Tn10) (P04483 whole entry): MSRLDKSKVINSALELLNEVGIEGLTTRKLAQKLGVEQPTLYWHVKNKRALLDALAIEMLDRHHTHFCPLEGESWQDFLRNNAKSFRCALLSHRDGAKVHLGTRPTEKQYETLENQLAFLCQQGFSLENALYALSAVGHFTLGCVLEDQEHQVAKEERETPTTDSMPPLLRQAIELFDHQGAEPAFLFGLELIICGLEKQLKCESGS
On to TCCCGTGTAGTTCTGGAGA, for which the TetR repression strength worked out at 0.189.
For TCCCTCCTAGTGTGGGAGA, the TetR repression strength was 0.194.
As for TCCCTGTAAGTTATAGAGA, the figure is 0.375.
As for TCCCGATCAGTGATGGAGA, the figure is 0.482; as for TCCCAAAAAGTGTGGGAGA, 0.415; as for TCCCGGTAAGTAGGCGAGA, 1.05.
Consider TCCCTAAGAGTACCAGAGA, for which the TetR repression strength came to 0.429.
On to TCCCCAAGAGTAGATGAGA, for which the TetR repression strength turned out to be 0.739.
As for TCCCTAACAGTGATAGAGA, the figure is 0.816.
As for TCCCGGTCAGTGAAGGAGA, the figure is 0.236.
Turning to TCCCGGACAGTGTGAGAGA, the TetR repression strength came to 1.2.
As for TCCCAACTAGTCCTGGAGA, the figure is 0.278.
The sequence TCCCTCGCAGTGAGCGAGA yielded a TetR repression strength of 0.22.
In the case of TCCCGCTCAGTACGCGAGA, the TetR repression strength amounted to 0.104.
As to TCCCATTTAGTTCGGGAGA, the TetR repression strength is 1.09.
Sequence TCCCTCACAGTCAGTGAGA registered a TetR repression strength of 0.302.
TCCCTATCAGTGCTTGAGA came in with a TetR repression strength of 0.701.
In turn, TCCCCTTTAGTGCCTGAGA yielded a TetR repression strength of 0.523.
As for TCCCGGACAGTATATGAGA, the figure is 0.304; as for TCCCCCTTAGTTGTCGAGA, 0.307.
The sequence TCCCGCTAAGTTTCTGAGA gave a TetR repression strength of 0.393.
For TCCCGAAGAGTCTTAGAGA, the TetR repression strength was determined as 0.279.
For the sequence TCCCGTTAAGTGCTAGAGA, the TetR repression strength stood at 0.685.
TCCCGGAGAGTTTCTGAGA displayed a TetR repression strength of 0.191.
For the sequence TCCCTGGAAGTGGGGGAGA, the TetR repression strength stood at 0.208.
The sequence TCCCAACAAGTGAGTGAGA came in with a TetR repression strength of 0.42.
The sequence TCCCCTTCAGTTACTGAGA showed a TetR repression strength of 0.28.
Sequence TCCCGGTAAGTGGGTGAGA yielded a TetR repression strength of 0.141.
Take TCCCACTTAGTGACAGAGA: the TetR repression strength was 0.396.
As for TCCCTCGGAGTTGGTGAGA, the TetR repression strength was 0.237.
Sequence TCCCGAGAAGTCCGAGAGA came in with a TetR repression strength of 0.474.
As for TCCCGTTGAGTCGGCGAGA, the figure is 0.157; as for TCCCTGCGAGTTCGTGAGA, 0.297.
In the case of TCCCGCTCAGTGATAGAGA, the TetR repression strength stood at 0.742.
In turn, TCCCAAGTAGTGGGGGAGA yielded a TetR repression strength of 0.133.
TCCCTGGCAGTGTGTGAGA registered a TetR repression strength of 0.164.
The sequence TCCCACTGAGTGATAGAGA gave a TetR repression strength of 0.551.
As for TCCCTGAGAGTCGAAGAGA, the figure is 1.18; as for TCCCGGGCAGTCCGCGAGA, 0.163.
Sequence TCCCATCCAGTGGGGGAGA gave a TetR repression strength of 0.175.
In turn, TCCCTATCAGTCCCGGAGA came in with a TetR repression strength of 0.4.
Regarding TCCCTACAAGTGTTTGAGA, the TetR repression strength was 0.295.
Sequence TCCCGCTCAGTGCCAGAGA gave a TetR repression strength of 0.801.
In the case of TCCCTCATAGTGGGTGAGA, the TetR repression strength is 0.0921.
TCCCTCTAAGTTGATGAGA had a TetR repression strength of 0.795.
As for TCCCGTCTAGTTAGTGAGA, the figure is 0.719; as for TCCCGAGGAGTTATAGAGA, 0.326.
TCCCGCGCAGTCAGTGAGA showed a TetR repression strength of 0.415.
Regarding TCCCACAGAGTAATGGAGA, the TetR repression strength came to 0.108.
TCCCACATAGTTTAAGAGA came in with a TetR repression strength of 0.187.
As for TCCCATGTAGTGTGGGAGA, the figure is 0.203; as for TCCCACCAAGTCAATGAGA, 0.943.
As for TCCCCTGCAGTATGAGAGA, the figure is 0.855.
In turn, TCCCGACAAGTAGCTGAGA yielded a TetR repression strength of 0.187.
TCCCTATCAGTGGAAGAGA: the TetR repression strength is 0.722.
Take TCCCGTCGAGTTTTTGAGA: the TetR repression strength worked out at 0.363.
TCCCTGAAAGTGACGGAGA: the TetR repression strength was determined as 0.506.
With TCCCTAACAGTTACTGAGA, the TetR repression strength was 0.297.
TCCCGTGCAGTGCTTGAGA returned a TetR repression strength of 0.207.
Turning to TCCCAGAGAGTAGACGAGA, the TetR repression strength is 0.217.
Consider TCCCCTCTAGTGTAAGAGA, for which the TetR repression strength came to 0.155.
On to TCCCCGAGAGTTGGGGAGA, for which the TetR repression strength turned out to be 0.104.
As for TCCCCAGAAGTGCGTGAGA, the figure is 0.0661; as for TCCCCGTAAGTGCAGGAGA, 0.21.
Consider TCCCTATCAGTTTTTGAGA, for which the TetR repression strength came to 0.472.
As for TCCCCTCTAGTGGCCGAGA, the figure is 0.17; as for TCCCGCCAAGTCCCTGAGA, 0.389; as for TCCCTAGCAGTGAGAGAGA, 0.376.
TCCCGAGTAGTTAACGAGA yielded a TetR repression strength of 0.857.
For TCCCGAGCAGTGTGTGAGA, the TetR repression strength is 0.222.
TCCCTTTTAGTTATAGAGA: the TetR repression strength was 0.231.
As for TCCCGAGAAGTCGCGGAGA, the figure is 0.0355; as for TCCCTGCCAGTGATAGAGA, 0.646.
Regarding TCCCCCATAGTCAGGGAGA, the TetR repression strength amounted to 0.312.
For the sequence TCCCGTTCAGTGAACGAGA, the TetR repression strength is 0.617.
TCCCGATAAGTCAGTGAGA registered a TetR repression strength of 0.747.
Consider TCCCGCCGAGTCCCGGAGA, for which the TetR repression strength came to 0.317.
TCCCGGAAAGTAGGCGAGA returned a TetR repression strength of 0.0444.
TCCCCTTCAGTCCCAGAGA gave a TetR repression strength of 1.12.
With TCCCGTCTAGTTTGCGAGA, the TetR repression strength was found to be 0.277.
As for TCCCTACCAGTCGGAGAGA, the TetR repression strength is 0.278.
The sequence TCCCGGGGAGTCTGGGAGA yielded a TetR repression strength of 0.179.
With TCCCGTCAAGTACGCGAGA, the TetR repression strength is 0.196.
Regarding TCCCGCTCAGTGGTAGAGA, the TetR repression strength amounted to 0.428.
In turn, TCCCGGGTAGTCGAGGAGA yielded a TetR repression strength of 0.313.
TCCCCTACAGTTCATGAGA returned a TetR repression strength of 0.189.
As for TCCCAGGGAGTAAAGGAGA, the figure is 0.188; as for TCCCTATAAGTAGGAGAGA, 0.228.
As for TCCCCTGGAGTTTGGGAGA, the figure is 0.286.
On to TCCCGATCAGTGAGCGAGA, for which the TetR repression strength is 0.544.
The sequence TCCCAAATAGTCGTGGAGA displayed a TetR repression strength of 0.415.
Sequence TCCCGGTCAGTCCTCGAGA showed a TetR repression strength of 0.15.
Consider TCCCTTTCAGTCCCAGAGA, for which the TetR repression strength is 0.0305.
On to TCCCGTTGAGTGTTGGAGA, for which the TetR repression strength came to 1.1.
As for TCCCGTACAGTGTTAGAGA, the TetR repression strength came out at 0.284.
The sequence TCCCCATCAGTTCCTGAGA had a TetR repression strength of 0.721.
As for TCCCTAACAGTGATGGAGA, the TetR repression strength is 0.278.
TCCCGACTAGTTAGTGAGA: the TetR repression strength came to 0.25.
TCCCCGGGAGTTAATGAGA yielded a TetR repression strength of 0.517.
Sequence TCCCTGTCAGTTACTGAGA came in with a TetR repression strength of 0.327.
The sequence TCCCTGTGAGTTGGGGAGA had a TetR repression strength of 0.189.
The sequence TCCCAAGGAGTCGGCGAGA registered a TetR repression strength of 0.743.
